Source: PubChem BioAssay (Center for Chemical Genomics, University of Michigan)
Dicer inh: blocks human Dicer maturation of pre-miR-21 | hit rate 6% among 47,000 | cat-ELCCA pre-miR-21 Dicer processing, chemiluminescence; active compounds read high | Q9UPY3 | z-score at 25 µM; in the data active = z-score above about 3, passing the limit was not always enough;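 also: higher signal means more uncleaved substrate so more Dicer inhibition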
Target sequence (Q9UPY3 whole entry, looked up): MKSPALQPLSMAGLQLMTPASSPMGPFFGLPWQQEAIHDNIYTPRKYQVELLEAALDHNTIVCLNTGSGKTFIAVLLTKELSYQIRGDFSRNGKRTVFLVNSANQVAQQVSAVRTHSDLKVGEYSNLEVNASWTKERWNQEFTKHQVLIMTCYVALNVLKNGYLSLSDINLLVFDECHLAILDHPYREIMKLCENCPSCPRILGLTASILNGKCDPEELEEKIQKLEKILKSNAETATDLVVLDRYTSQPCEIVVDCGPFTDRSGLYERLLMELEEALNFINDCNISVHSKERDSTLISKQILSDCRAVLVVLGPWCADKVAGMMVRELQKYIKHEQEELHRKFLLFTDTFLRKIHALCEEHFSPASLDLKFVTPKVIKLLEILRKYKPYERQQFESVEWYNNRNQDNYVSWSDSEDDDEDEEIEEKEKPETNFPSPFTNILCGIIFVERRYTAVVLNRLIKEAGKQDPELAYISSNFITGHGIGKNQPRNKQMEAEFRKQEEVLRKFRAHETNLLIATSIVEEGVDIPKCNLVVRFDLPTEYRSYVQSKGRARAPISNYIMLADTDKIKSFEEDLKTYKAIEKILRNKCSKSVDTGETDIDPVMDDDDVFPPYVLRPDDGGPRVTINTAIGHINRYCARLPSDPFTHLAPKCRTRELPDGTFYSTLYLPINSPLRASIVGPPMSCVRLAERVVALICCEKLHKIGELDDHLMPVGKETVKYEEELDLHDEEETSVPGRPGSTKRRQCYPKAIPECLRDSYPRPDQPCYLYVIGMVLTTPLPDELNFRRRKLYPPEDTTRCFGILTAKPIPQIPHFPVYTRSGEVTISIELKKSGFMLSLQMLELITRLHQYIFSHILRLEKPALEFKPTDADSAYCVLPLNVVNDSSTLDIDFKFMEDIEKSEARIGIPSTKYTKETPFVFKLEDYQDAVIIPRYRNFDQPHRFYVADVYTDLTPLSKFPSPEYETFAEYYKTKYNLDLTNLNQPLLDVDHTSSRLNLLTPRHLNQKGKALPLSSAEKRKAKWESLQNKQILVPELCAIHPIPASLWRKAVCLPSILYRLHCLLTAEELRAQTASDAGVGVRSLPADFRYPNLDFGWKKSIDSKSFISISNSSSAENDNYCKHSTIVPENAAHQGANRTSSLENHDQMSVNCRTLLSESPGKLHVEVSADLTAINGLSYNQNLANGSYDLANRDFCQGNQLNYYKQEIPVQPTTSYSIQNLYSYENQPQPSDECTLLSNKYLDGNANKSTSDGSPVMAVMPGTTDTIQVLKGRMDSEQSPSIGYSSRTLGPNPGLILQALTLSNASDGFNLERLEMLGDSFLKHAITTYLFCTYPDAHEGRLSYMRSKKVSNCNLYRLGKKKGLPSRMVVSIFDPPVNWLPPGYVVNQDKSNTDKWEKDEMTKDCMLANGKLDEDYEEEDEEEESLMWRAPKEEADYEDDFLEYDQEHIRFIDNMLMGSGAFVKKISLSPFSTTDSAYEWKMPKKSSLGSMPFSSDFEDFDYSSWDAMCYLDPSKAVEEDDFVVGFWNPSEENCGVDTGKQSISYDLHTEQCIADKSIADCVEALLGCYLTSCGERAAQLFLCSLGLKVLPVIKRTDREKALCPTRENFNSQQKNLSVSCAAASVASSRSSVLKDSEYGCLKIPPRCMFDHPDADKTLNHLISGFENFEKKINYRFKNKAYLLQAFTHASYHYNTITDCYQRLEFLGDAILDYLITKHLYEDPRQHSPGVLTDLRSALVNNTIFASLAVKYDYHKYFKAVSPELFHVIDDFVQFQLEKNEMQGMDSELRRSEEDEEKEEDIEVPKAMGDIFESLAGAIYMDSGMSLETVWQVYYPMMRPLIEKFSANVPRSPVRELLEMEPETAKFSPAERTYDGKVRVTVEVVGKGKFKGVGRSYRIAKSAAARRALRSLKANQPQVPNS
Each line names hits and unclear results; the compound was inactive in the other large screens. Only a selection was taken, and hits are over-represented in it overall.

OCCn1c(SCc2ccccc2)nc2ccccc21	none
CSc1nc(N)nc2sc3c(O)cc(=O)[nH]c3c12	none
CCC(CC)C(=O)Nc1nc2c(s1)C(=O)CC(C)(C)C2	none
COC(=O)c1c(C)oc2ccc(O)cc12	none
CN(C)C(=O)C(=O)c1c(-c2ccc(Br)cc2)[nH]c2ccccc12	none
Cc1ccc2c(c1)C(=O)OC1(O)C3C4C=CC(C4)C3C(=O)N21 (stereo unspecified)	none
CNC(=O)NCc1c(N(C)C)cccc1N(C)C	none
Cc1ccc(C2Nn3c(C)nnc3SC2C(=O)Nc2ccc(C)cc2C)cc1 (stereo unspecified)	none
O=[N+]([O-])c1cc(Cl)c(N2CCOCC2)cc1N1CCOCC1	none
CCCS(=O)(=O)N1CCN(Cc2cc(Br)ccc2O)CC1	none
CCOC(=O)c1cc(Sc2n[nH]c(-c3ccccc3)n2)cc(C(=O)OCC)n1	none
CC1CN(Cc2c(O)ccc3c(=O)c(Oc4ccc5ccccc5c4)c(C(F)(F)F)oc23)CC(C)O1 (stereo unspecified)	none
ONC=Nc1ccccc1Sc1nc2cc(Cl)ccc2s1	Dicer inh 3.1
Cc1ccn2c(-c3csc(Nc4ccc(S(=O)(=O)Nc5cc(C)on5)cc4)n3)c(C)nc2c1	none
Cc1nn(-c2ccc([N+](=O)[O-])cc2)c(N)c1C(N)=S	none
Cc1nnc(SCc2nc(-c3ccc(Cl)cc3)no2)n1-c1ccccc1	none
CSc1nc2c(c(=O)n1C)C1(CCCC1)Cc1ccccc1-2	Dicer inh 4.2
CC1CN=C(N(CCc2ccccc2)C(=O)Nc2cccc(Cl)c2)S1 (stereo unspecified)	none
CSc1nc(N)nc(-c2ccccc2Cl)c1C#N	none
CN1CCN(C(=O)N2c3ccccc3Sc3ccccc32)CC1	Dicer inh 3.4
O=c1c2cc(-c3ccccc3)sc2[nH]c(=S)n1-c1ccccc1	Dicer inh 4.1
Cc1ccc(N2CC(O)=C(c3nc4ccccc4s3)C2=N)cc1	none
C=C(C1CC1)N(Cc1ccccc1)C(=O)c1cccc(F)c1	none
Cc1nc(Nc2ncc3c(n2)CC(C)CC3=O)nc2ccccc12 (stereo unspecified)	none
COc1ccc2ccccc2c1C(O)c1nccn1C (stereo unspecified)	none
CC(C)(C)NS(=O)(=O)c1cccc2c(N)cccc12	none
COc1c(C(=O)Nc2ccc(Cl)cc2)cnc2c1c(C)nn2C	none
Cc1c(CN2CCOCC2)c(=O)n(-c2ccccc2)n1C	none
NNC(=S)Nc1ccc(Br)c(Cl)c1	none
Cn1c(/C=C/c2ccccc2)nc2ccccc21	Dicer inh 3.7
COc1cccc(C2c3c(oc4ccccc4c3=O)C(=O)N2Cc2ccc3c(c2)OCO3)c1 (stereo unspecified)	none
Cc1ccc2nc(C3CCCCC3)cc(C(=O)O)c2c1	none
FC(F)(F)c1cc(-c2ccc3c(c2)OCO3)n[nH]1	none
O/N=C/c1c(-c2ccccc2Cl)[nH]c2ccccc12	none
FC(F)(F)c1ccc(CSc2ncc(C(F)(F)F)cc2C(F)(F)F)cc1	none
COc1ccc(C2=NCCc3sccc32)cc1	none
CN(C)c1ccc(/C=N/NC(N)=S)cc1C#N	none
COc1cc2c(cc1OC)C(C)N(C(=S)Nc1cc(Cl)ccc1Cl)CC2 (stereo unspecified)	none
CCn1nc(C)cc1C(=O)NNC(=S)NC	none
O=C(c1cccnc1)N(c1ccc2oc(=O)sc2c1)S(=O)(=O)c1ccc(Cl)cc1	Dicer inh 10
O=S(=O)(NC1CCCCC1SC1=NCCS1)c1ccc(Cl)cc1 (stereo unspecified)	none
CCOC(=O)C1=NNC2C(=O)N(c3ccc(OC)cc3)C(=O)C12 (stereo unspecified)	none
COc1ccc(-c2c(C(F)(F)F)nn(C)c2NS(C)(=O)=O)cc1	none
Cc1nn(-c2ccc([N+](=O)[O-])cc2)c2[nH]c3ccccc3c(=O)c12	Dicer inh 4.2
Cc1ccnc(Nc2nc(-c3c(C)nc4cc(C)ccn34)cs2)c1	Dicer inh 5.6
Cc1nnc(N2C(=O)C(O)=C(C(=O)c3ccco3)C2c2ccccc2)s1 (stereo unspecified)	none
CN(C)c1ncnc(Oc2cccc(C(F)(F)F)c2)c1[N+](=O)[O-]	none
O=C(O)c1ccccc1SC(C(=O)O)c1ccccc1 (stereo unspecified)	none
CC1(C)CC(=O)C2=C(C1)Nc1ccccc1NC2c1cccc(Br)c1 (stereo unspecified)	Dicer inh 3.54
Cc1c(NC(=O)OCc2ccccc2)c(=O)n(-c2ccccc2)n1C	none
Cc1nc(/N=C/NO)c(Br)cc1Br	none
O=C(COC(=O)CN1C(=O)C(=O)c2ccccc21)NCc1ccco1	none
O=C(Cn1nnc2sc3c(c2c1=O)CCCC3)Nc1ccccc1F	none
Cc1ccc(C)c(NC(=S)NC2CC(C)CC(C)(C)C2)c1 (stereo unspecified)	none
Fc1ccccc1-c1nn2c(Cc3ccccc3)nnc2s1	none
Nc1ccc(O)c2c1C(=O)c1c(N)ccc(O)c1C2=O	Dicer inh 3.2
CN1C(=O)CC(NCc2ccc3c(c2)OCO3)C1=O (stereo unspecified)	none
CCOC(=O)C1CN(c2ccc(C)cc2)CC1=O (stereo unspecified)	none
CC(C)(C)c1cc2nc(C(F)(F)F)cc(NNC(=O)c3ccccc3)n2n1	Dicer inh 6.7
CSc1nccc(-c2ccc(S(=O)(=O)Nc3ccc(Cl)cc3)s2)n1	none
O=C1C(=O)N(c2nc3ccccc3s2)C(c2cccnc2)/C1=C(/O)c1ccc(Cl)cc1 (stereo unspecified)	none
N/C(=N/S(=O)(=O)c1ccc(Cl)c(Cl)c1)c1ccc(Cl)cc1	Dicer inh 4.55
O=C(N/N=C/c1c(Cl)cccc1Cl)c1nc(COc2ccccc2Cl)no1	none
COc1ccc(C2Oc3ccccc3C3CC(c4ccccc4O)=NN32)c(OC)c1 (stereo unspecified)	none
COc1ccc(CN2CCN(Cc3ccco3)CC2)c(OC)c1	Dicer inh 3.6
